PubChem BioAssay (NCATS)
Results filed as inconclusive are left out. Calls of active or inactive are those of the source. Calls follow the shape of the dose curve; as a rule, active = well fitted curve in the direction sought with a large enough effect; inconclusive = small, poorly fitted or top-dose-only effect, or another doubt; inactive = no such curve, though single readings can be large; an effect the other way counts as inactive or inconclusive.

What was measured:
NIH3T3 = assay: qHTS assay to identify novel small-molecules to repurpose for Merkel cell carcinoma treatment (AID 1296009); conditions: MCC and control cell lines, CellTiter-Glo viability, 72 h; at 44.8 µM (top of the series) unless noted; also: nearly all actives have a fitted effect of over 60% in size
Procedure, shortened: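 Cell viability measured by CellTiter-Glo following 72 hr compound treatment at 37 degree celsius, with NPC and MIPE libraries tested in 8- and 11-point concentration series.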

C33A = assay: Primary qHTS to identify gynecologic anti-cancer compounds using libraries of approved drugs and bioactive compounds (AID 1345084); conditions: Gynecologic cancer cell panel viability, ATPlite luminescence, 48 h; series mostly up to 57.5 µM; also: nearly all actives have a fitted effect of over 55% in size
Procedure, shortened: (§1)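 Measured: luminescence after ATPlite addition (15 min, RT). Exposure: 48 h, 37 C, 5% CO2.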

CAOV3 = assay: as above; conditions: Gynecologic cancer cell panel viability, ATPlite luminescence, 48 h; series mostly up to 57.5 µM
Procedure, shortened: as §1

CASKI = assay: as above; conditions: Gynecologic cancer cell panel viability, ATPlite luminescence, 48 h; series mostly up to 57.5 µM
Procedure, shortened: as §1

Measured: Potency

C=CC(C)(C)C12CC3C(=O)NC(Cc4cnc[nH]4)C(=O)N3C1Nc1ccccc12 (configuration not stated)
inactive: NIH3T3 | C33A | CAOV3 | CASKI

CC(=O)OC[C@@]12[C@H](O)C[C@@H](C)[C@]3(C[C@@H](c4ccoc4)OC3=O)[C@H]1C[C@H](O)C[C@]21CO1
inactive: NIH3T3 inactive [at 17.4 µM] | C33A | CAOV3 | CASKI

CC/C=C\C[C@H]1C(=O)C=C[C@@H]1CCCCCCCC(=O)O
inactive: NIH3T3 | C33A | CAOV3 | CASKI

NCc1c[nH]c(=S)n1C1CCc2c(F)cc(F)cc2C1 (configuration not stated)
inactive: NIH3T3 | C33A | CAOV3 | CASKI

CC1CCC2C(C)(C)CC(C)(CO)C2(O)C1C(=O)O (configuration not stated)
inactive: NIH3T3 | C33A | CAOV3 | CASKI

CC(C(=O)O)C1CCC2(C)C3C(=O)C=C4C(CCC(=O)C4(C)C)C3(C)CCC12C (configuration not stated)
inactive: NIH3T3 inactive [at 17.4 µM] | C33A | CAOV3 | CASKI

OC1COC(OCC2OC(OCCc3ccccc3)C(O)C(O)C2O)C(O)C1O (configuration not stated)
inactive: NIH3T3 inactive [at 17.4 µM] | C33A | CAOV3 | CASKI

CC(=O)O[C@@]1(C)C[C@@H](O)[C@]2(O)C=CO[C@@H](O[C@@H]3O[C@H](CO)[C@@H](O)[C@H](O)[C@H]3O)[C@@H]21
inactive: NIH3T3 inactive [at 17.4 µM] | C33A | CAOV3 | CASKI

COc1cc(CC(COC2OC(CO)C(O)C(O)C2O)c2cc(/C=C/CO)cc(OC)c2O)ccc1O (configuration not stated)
inactive: NIH3T3 inactive [at 17.4 µM] | C33A | CAOV3 | CASKI

CC(O)C(O)/C=C/C=C/C(=O)O[C@@H]1C=C2COC(=O)[C@]2(O)[C@@]2(C)CCCC(C)(C)C12 (some centres not stated)
inactive: NIH3T3 inactive [at 17.4 µM] | C33A | CAOV3 | CASKI

COC(=O)C1=COC(OC2OC(CO)C(O)C(O)C2O)C2C1CC(OC(=O)C(O)CC(=O)O)C2C (configuration not stated)
inactive: NIH3T3 inactive [at 17.4 µM] | C33A | CAOV3 | CASKI

COC1=CC(=O)C[C@@H](C)[C@]12Oc1cc(OC)cc(OC)c1C2=O
inactive: NIH3T3 | C33A | CAOV3 | CASKI

CC(=O)O[C@H](C[C@@H](C)[C@H]1C(=O)[C@H](O)[C@@]2(C)[C@@H]3CCC4C(C)(C)[C@@H](O[C@@H]5OC[C@H](O)[C@H](O)[C@H]5O)CC[C@@]45C[C@@]35CC[C@]12C)[C@@H]1OC1(C)C (some centres not stated)
inactive: NIH3T3 inactive [at 17.4 µM] | C33A | CAOV3 | CASKI

COc1cc([C@@H]2Oc3c(OC)cc(CCCO)cc3[C@@H]2CO[C@@H]2O[C@H](CO)[C@@H](O)[C@H](O)[C@H]2O)ccc1O
inactive: NIH3T3 inactive [at 17.4 µM] | C33A | CAOV3 | CASKI

CC(=O)O[C@@H]1[C@@H](OC(=O)/C=C/c2ccccc2)[C@H](C)O[C@@H](O[C@H]2[C@@H]3C=CO[C@@H](O[C@@H]4O[C@H](CO)[C@@H](O)[C@H](O)[C@H]4O)[C@@H]3[C@@]3(CO)O[C@@H]23)[C@@H]1OC(C)=O
inactive: NIH3T3 inactive [at 17.4 µM] | C33A | CAOV3 | CASKI

CC(NC(=O)CC(=O)O)c1nc2ccccc2c(=O)[nH]1 (configuration not stated)
inactive: NIH3T3 | C33A | CAOV3 | CASKI

C/C=C1\[C@H](O[C@@H]2O[C@H](CO)[C@@H](O)[C@H](O)[C@H]2O)OC=C(C(=O)OC)[C@H]1CC(=O)OC
inactive: NIH3T3 inactive [at 17.4 µM] | C33A | CAOV3 | CASKI

C=C1CCC2C(C)(C(=O)O)CC(O)CC2(C)C1CC/C(C)=C/C(=O)O (configuration not stated)
inactive: NIH3T3 | C33A | CAOV3 | CASKI

CC1(C)CC2C(O)C3=C(CC(C)(O)C2C1)C(=O)OC3O (configuration not stated)
inactive: NIH3T3 | C33A | CAOV3 | CASKI

CC1(C)CCCC2(C)C3=C(C(=O)OC3O)C(O)CC12 (configuration not stated)
inactive: NIH3T3 | C33A | CAOV3 | CASKI

CC[C@H]1OC(=O)C[C@@H](O)[C@H](C)[C@@H](O[C@@H]2O[C@H](C)[C@@H](O)[C@H](N(C)C)[C@H]2O)[C@@H](CCN2C[C@H](C)C[C@H](C)C2)C[C@@H](C)C(=O)/C=C/C(C)=C/[C@@H]1CO[C@@H]1O[C@H](C)[C@@H](O)[C@@H](OC)[C@H]1OC
inactive: NIH3T3 | C33A | CAOV3 | CASKI

COC1C2=C(COC2=O)C2(C)CCCC(C)(CO)C2C1OC(=O)c1ccccc1 (configuration not stated)
inactive: NIH3T3 inactive [at 17.4 µM] | C33A | CAOV3 | CASKI

COC(=O)C1(Cc2ccc(O)cc2)OC(=O)C(OC)=C1c1ccc(O)cc1 (configuration not stated)
inactive: NIH3T3 | C33A | CAOV3 | CASKI
